Assay outcomes as filed in PubChem.
Shown are actives, neighbours in structure and some others; about 32% of the full set was active somewhere.
CYP2C9 act = activators of human CYP2C9 | activation factor at 5 µM | recombinant CYP2C9, luciferin-H conversion, luminescence; active compounds read high; factor 1 = untreated enzyme, 0 = blocked | 96,000 compounds, 1.4% hits | AID 1024 | P11712;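 active means activation factor of 2 or more for CYP2C9 at a 5 µM dose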
Target sequence (P11712 whole entry, looked up): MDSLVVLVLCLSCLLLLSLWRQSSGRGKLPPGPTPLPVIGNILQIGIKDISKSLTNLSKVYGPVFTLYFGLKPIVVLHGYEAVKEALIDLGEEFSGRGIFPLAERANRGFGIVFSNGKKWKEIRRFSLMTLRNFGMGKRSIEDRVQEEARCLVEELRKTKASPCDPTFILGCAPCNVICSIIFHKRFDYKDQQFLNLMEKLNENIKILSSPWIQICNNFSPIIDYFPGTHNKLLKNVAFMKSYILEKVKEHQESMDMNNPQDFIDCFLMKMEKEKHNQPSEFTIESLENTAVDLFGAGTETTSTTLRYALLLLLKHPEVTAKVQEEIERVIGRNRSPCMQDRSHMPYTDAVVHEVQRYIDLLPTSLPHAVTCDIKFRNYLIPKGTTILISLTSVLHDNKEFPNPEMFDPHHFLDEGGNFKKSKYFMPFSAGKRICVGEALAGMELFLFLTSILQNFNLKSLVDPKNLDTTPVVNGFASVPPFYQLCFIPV
PostGolgi ctrl = inhibits growth of the yeast control strain; efflux-deficient yeast background strain, growth absorbance A615, 16 h; inhibition, % at 10 µM; 98,000 compounds, 5% hits; AID 738
PostGolgi yeast = growth inhibition of a yeast mutant, post-Golgi transport screen; post-Golgi transport phenotypic cell assay; inhibition, % at 10 µM; 98,000 compounds, 0.9% hits; AID 739;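 further: yeast cells grown in 1536-well plates; yeast grown about 18 h at 30C before absorbance read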
CYP2C19 activ = cytochrome P450 2C19 (human) activation. P33261. recombinant CYP2C19, luciferin-H EGE luminescence; active compounds read high; 0 = fully inhibited enzyme, 1 = untreated enzyme. activation factor at 5 µM. 96,000 tested, under 10 active. AID 1025;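 active means activation factor of at least 2 at 5 µM in the primary screen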
CYP2C19 inh = blocks human cytochrome P450 2C19; CYP2C19 Supersomes, luciferin-H EGE luminescence, 30 min; inhibition, % at 5 µM; 96,000 compounds, 21% hits;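 active means CYP2C19 inhibition above a set limit at 5 µM in the primary screen, cut at about 50% in these data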
CYP2C9 inhib = human CYP2C9 inhibition; 96,000 compounds, 20% hits; CYP2C9 Supersomes, luciferin-H conversion, luminescence; AID 777; inhibition, % at 5 µM; P11712;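 active means blocking of liver enzyme CYP2C9 beyond about 50% at 5 µM, limit read from the data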
A number is an active result; - = inactive; . = no result shown. Unless noted, no stated cut-off is given here; in the data, active means inhibition above about 30%; inactive means the rest.

SMILES	CYP2C9 act	PostGolgi ctrl	PostGolgi yeast	CYP2C19 activ	CYP2C19 inh	CYP2C9 inhib
CS(=O)(=O)N1N=C(c2ccc(Cl)cc2)CC1c1cccs1 (stereo not given)	-	-	-	-	94	56
Cc1cc(C(F)F)n2nc(C(=O)Nc3cccnc3Cl)nc2n1	-	-	-	-	-	-
COc1ccc(CCNC(=O)Cn2nnc(-c3ccccc3F)n2)cc1OC	-	-	-	-	-	65
O=C(CCCNS(=O)(=O)c1ccc(Br)cc1)N1CC[C@@]2(O)CCCC[C@H]2C1	-	-	-	-	-	-
COCCNC(=O)CSc1nc(-c2ccccc2)cs1	-	-	-	-	-	-
CCN1CCN(C(=S)c2ccc(Br)cc2)CC1	-	-	-	-	-	-
COc1ccc(C(=O)/C=C/c2ccccc2C(F)(F)F)cc1	-	-	-	-	-	-
CC(=O)NCCc1nc2ccccc2n1Cc1ccc(C)cc1	-	-	-	-	69	-
CCOc1ccc2nc(SCC(=O)N3CCN(C(=O)c4ccco4)CC3)sc2c1	-	-	-	-	-	53
Cc1cc2ccccn2c1C(=O)c1ccncc1	-	-	-	-	98	65
O=C(NCc1cccs1)c1cc(-c2cccc(Cl)c2)on1	-	-	-	-	-	-
COc1ccc(NC(=S)Nc2ccc(Oc3ccccc3)cc2)cc1	-	-	-	-	-	-
COc1ccc(OCCCC(=O)Nc2ccc3c(c2)OCO3)cc1	-	-	-	-	-	68
CC[C@@H](C(=O)n1nc(C)cc1C)[C@H](NS(=O)(=O)c1ccc(C)cc1)c1ccccc1	-	-	-	-	-	-
C=CCOC(=O)Nc1c(C(=O)OC)[nH]c2ccc(Cl)cc12	-	-	-	-	-	-
O=c1c2[nH]c3ccccc3c2ncn1CCC1=CCCCC1	-	-	-	-	67	-
CC(=O)c1sc2nc(=O)c(C)nn2c1C	-	-	-	-	-	-
CCOc1ccc(OCC)c(NC(=O)C2C3C=CC(O3)C2C(=O)NCc2ccco2)c1 (stereo not given)	-	-	-	-	51	-
CC1CCN(C(=O)Cn2c(SCC(=O)Nc3nccs3)nc3ccccc32)CC1	-	-	-	-	81	79
CCOC(=O)c1cc2c(s1)-c1c(C)cccc1OC2	-	-	-	-	89	72
COc1ccc(Cn2c(SCc3cc(C)ccc3C)nc3cc(OC)c(OC)cc3c2=N)cc1	-	62.6	75.8	-	-	56.4
COc1ccc(NC(=O)C2CCCN(S(=O)(=O)c3cnc[nH]3)C2)cc1 (stereo not given)	-	-	-	-	-	62
CC1=[N+]([O-])C(C)(C)C(C)N(O)C1=O (stereo not given)	-	-	-	-	-	-
CCCCn1c(SCC(=O)Nc2cccc(OC)c2)nc2ccc(N3CCOCC3)cc2c1=O	-	-	-	-	83.1	96.2
O=C(NCc1cccnc1)c1ccc2c(c1)OCO2	-	-	-	-	-	-
SMILES	CYP2C9 act	PostGolgi ctrl	PostGolgi yeast	CYP2C19 activ	CYP2C19 inh	CYP2C9 inhib
COc1ccc(N=C2SCC(=O)N2c2ccc(OC)cc2)cc1	-	-	-	-	-	-
CCCCn1c(SCC(=O)N2CCCC2)nnc1-c1ccccc1	-	-	-	-	51.9	-
CSc1nc(Oc2ccc(=O)n(C)n2)nc(N(C)C)n1	-	-	-	-	-	-
Cn1c(-n2c(CCN3C(=O)c4ccccc4C3=O)nc3ccccc3c2=O)nc2ccccc21	-	.	.	-	87	92
Cc1cc(C(c2ccc(C)o2)c2ccc(C)o2)c(O)c([N+](=O)[O-])c1	-	-	-	-	65	95
O=C(NCCc1csc(-c2cccnc2)n1)c1ccccc1	-	-	-	-	82.4	64.9
Cc1ccc2nc(-c3ccccc3)cn2c1	-	-	-	-	81	-
O=S(=O)(Nc1nc2ccccc2nc1NCc1ccco1)c1ccccc1	-	-	-	-	-	97.5
Cc1nc(SCC(O)CO)c([N+](=O)[O-])[nH]1 (stereo not given)	-	-	-	-	-	-
CC(=O)N=c1sc2ccccc2n1C	-	-	-	-	-	-
N#CC(C(=O)NC1CCCCC1)c1nc2ccccc2nc1N1CCOCC1 (stereo not given)	-	.	.	-	-	-
CC1(C)Cc2noc(N)c2C(C)(C)N1OC(=O)c1ccco1	.	-	-	.	.	.
O=S(=O)(c1ccc2ccccc2c1)N1CCCCC1	2.5	-	-	-	-	-
O=C(c1ccccc1)N1CCN(Cc2ccccc2Br)CC1	-	-	-	-	98	76
O=C(c1ccccc1)N1CC(COc2ccccc2)OC(c2cccnc2)O1 (stereo not given)	-	31	48	-	-	-
CCCCOc1ccc(-c2nnn(CCC(=O)N3CCOCC3)n2)cc1	-	-	-	-	-	-
Cc1cc(C(=O)CN2C(=O)c3ccccc3S2(=O)=O)c(C)n1-c1ccccc1	-	-	-	-	79	66
O=C(Oc1ccc2c(c1)OCO2)c1cc2c(s1)CCC2	-	-	-	-	-	-
COC(=O)c1cc(C(=O)Nc2cc(C)ccn2)cc([N+](=O)[O-])c1	-	-	-	-	-	-
CC12CCC(C(=O)Nc3ccc(SC(F)F)cc3)(CC1=O)C2(C)C (stereo not given)	-	-	-	-	-	-
Cc1ccc(C(=O)COC(=O)CNS(=O)(=O)c2ccccc2)cc1[N+](=O)[O-]	-	-	-	-	-	-
Cc1ccc(Nc2nc3c([nH]2)c(=O)n(C)c(=O)n3C)cc1	-	-	-	-	-	60
COc1ccc(NC(=O)c2ccccc2NC(=O)NC2CCCCC2)cc1	-	-	-	-	-	-
CSC1=NCCN1C(=O)c1ccc2c(c1)OCO2	-	-	-	-	-	-
CCOc1ccc(S(=O)(=O)Nc2cccc(OC)c2)cc1	-	-	-	-	69	56
SMILES	CYP2C9 act	PostGolgi ctrl	PostGolgi yeast	CYP2C19 activ	CYP2C19 inh	CYP2C9 inhib
Cc1ccc(C)c(N2CCN(C(=O)C(Cc3ccccc3)n3cccc3)CC2)c1 (stereo not given)	-	-	-	-	97	-
COc1ccc(-c2nn(-c3ccccc3)cc2/C=N/NC(=O)c2ccc3c(c2)OCO3)cc1	-	-	-	-	-	70
NC(=O)c1ccsc1NC(=O)c1ccc(S(=O)(=O)N2CCCCC2)cc1	-	51	-	-	-	60
COCCOC(=O)C1=C(C)NC(=O)NC1c1cn(-c2ccccc2)nc1-c1cccs1 (stereo not given)	-	-	-	-	76	70
O=C(CCN1C(=O)COc2ccccc21)NCCN1CCN(c2ccccc2F)CC1	-	-	-	-	-	-
CCOc1ccc(C(=O)Nc2ccccc2N2CCCC2)cc1	-	-	-	-	-	-
COC(=O)C1C2CCC(C2)C1C(=O)OCC(=O)c1ccc(C)cc1 (stereo not given)	-	-	-	-	-	-
COc1ccc(N(CC(=O)Nc2cccc(C)c2C)S(=O)(=O)c2c(C)n[nH]c2C)cc1	-	-	-	-	54	51
